# Experimental data: PubChem BioAssay AID485346 (Sanford-Burnham Center for Chemical Genomics, 2010)
# The whole screen tested about 330,000 compounds, of which about 10,000 (3%) were called active. Many of the other results were omitted from the sample, so actives are more common in it than they were. Values without a mark were called inactive.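 The calls were made as follows: active = inhibition of at least 50% at 8 µM in the primary screen; inactive = the rest.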
# Molecular target: Protein Mdm4 (Homo sapiens) + E3 ubiquitin-protein ligase Mdm2 (Homo sapiens) (UniProt O15151+Q00987)
# Experiment: inhibitors of human Mdm2-MdmX association, primary screen, cell-based, luminescence, split luciferase, SaOS-2, uHTS (AID 485346)
# Settings: SaOS-2 split-luciferase Mdm2/MdmX complementation, at 8 µM, stronger effect = higher value
# Chain of Protein Mdm4 (Homo sapiens) + E3 ubiquitin-protein ligase Mdm2 (Homo sapiens) (O15151 whole entry, looked up): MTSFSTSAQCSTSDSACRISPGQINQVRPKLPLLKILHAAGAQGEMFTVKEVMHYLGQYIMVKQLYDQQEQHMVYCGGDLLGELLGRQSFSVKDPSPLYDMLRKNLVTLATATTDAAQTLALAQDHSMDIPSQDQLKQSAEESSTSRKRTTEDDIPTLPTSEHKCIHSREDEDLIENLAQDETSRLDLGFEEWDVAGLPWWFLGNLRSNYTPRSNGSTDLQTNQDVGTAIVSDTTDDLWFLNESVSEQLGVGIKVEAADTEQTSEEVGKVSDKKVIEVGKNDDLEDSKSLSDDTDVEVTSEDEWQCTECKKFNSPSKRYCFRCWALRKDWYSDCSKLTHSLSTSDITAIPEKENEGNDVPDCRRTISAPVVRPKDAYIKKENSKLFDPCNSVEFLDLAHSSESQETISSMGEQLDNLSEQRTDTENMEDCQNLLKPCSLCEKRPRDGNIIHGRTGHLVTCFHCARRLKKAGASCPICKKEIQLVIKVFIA
# Chain of Protein Mdm4 (Homo sapiens) + E3 ubiquitin-protein ligase Mdm2 (Homo sapiens) (Q00987 whole entry, looked up): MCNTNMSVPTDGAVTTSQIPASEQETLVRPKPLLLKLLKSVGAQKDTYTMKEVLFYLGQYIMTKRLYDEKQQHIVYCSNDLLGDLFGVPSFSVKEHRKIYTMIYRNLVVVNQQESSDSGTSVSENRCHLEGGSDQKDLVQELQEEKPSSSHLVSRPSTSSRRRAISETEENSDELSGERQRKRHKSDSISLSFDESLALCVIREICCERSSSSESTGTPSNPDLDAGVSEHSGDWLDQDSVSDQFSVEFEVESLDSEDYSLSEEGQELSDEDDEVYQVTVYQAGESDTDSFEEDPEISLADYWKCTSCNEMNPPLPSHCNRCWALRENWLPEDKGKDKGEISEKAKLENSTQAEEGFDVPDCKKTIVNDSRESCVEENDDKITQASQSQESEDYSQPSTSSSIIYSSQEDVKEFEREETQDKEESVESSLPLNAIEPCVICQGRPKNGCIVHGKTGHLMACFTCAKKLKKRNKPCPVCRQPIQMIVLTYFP
row,SMILES,inhibition
1,Oc1ccc(/C=N/Nc2ccc(C(F)(F)F)cn2)cc1O,-9.44%
2,COc1cc2c(cc1OC)CN(C(=O)c1ccc(S(=O)(=O)N3CCCCCC3)cc1)CC2,11%
3,Cc1ccc(-c2csc(NC(=O)Cn3[nH]c(=O)c4ccccc4c3=O)n2)cc1,31.2%
4,CCN(Cc1ccncc1)C(=O)CCc1ccccc1,16.5%
5,CCN(CC)c1ccc(NC(=O)CCc2nnc3ccc(N4CCCCC4)nn23)c(C)c1,15.3%
6,N#CC1=C(N)OC2=C(C(=O)CCC2)C1C1CC=CCC1 (centres undefined),-10%
7,CCN(CC)C(CNC(=O)CSc1nnnn1-c1cccc(F)c1)c1ccco1 (centres undefined),-4.51%
8,CCn1c(O)c(N=NC(=O)c2cccc(S(=O)(=O)N3CCCCC3)c2)c2ccccc21,51% (active)
9,Cn1c2c(c(=O)n(C)c1=O)C(c1cccc(F)c1)C(C#N)=C(N)O2 (centres undefined),-0.62%
10,CN(c1ccccc1)S(=O)(=O)c1cc(C(=O)OCC(=O)N2CCN(C(=O)c3ccco3)CC2)ccc1Cl,15.6%
11,Cc1ccc(C)c(N2CCN(S(=O)(=O)c3c(C)[nH]c(C)c3C(=O)N3CCCC3)CC2)c1,5.45%
12,Cc1nc2ccccc2nc(C)c1=NOCc1ccc(Cl)cc1Cl,22.9%
13,CC1(C)NC(=O)N(CCCCSc2ccc(Cl)cc2)C1=O,5.07%
14,COc1ccc(O)c(C(=O)c2cnc3c(c2)c(-c2ccc(F)cc2)c(C#N)c(=O)n3C)c1,12.9%
15,CCc1cccc(NC(=O)CCC(=O)O)c1,3.13%
16,Cc1nc(Cl)cc(N/N=C/c2ccccc2)n1,-5.97%
17,CCOC(=O)c1c(-c2ccc(C)cc2C)csc1NC(=O)CSc1nnnn1C,73.7% (active)
18,O=C(NC(Nc1nc2ccc([N+](=O)[O-])cc2s1)(C(F)(F)F)C(F)(F)F)c1ccccc1,99.3% (active)
19,CCOc1ccc(CN2CCN(Cc3ccc4cc(F)ccc4n3)CC2CCO)cc1 (centres undefined),-16.3%
20,O=C1OCCN1C(=O)[C@H]1[C@H](c2ccc(Cl)cc2)C(c2cccc(Cl)c2)=NN1c1ccc(Br)cc1,43%
21,O=C(CNC(=O)C12CC3CC(CC(C3)C1)C2)OCC(=O)N1CCCCC1,19.2%
22,Cc1ccc(-c2csc(-c3cc(C)on3)n2)cc1,-47.3%
23,c1coc(CNc2ncnc3ccccc23)c1,-3.14%
24,COc1ccc(NC(=O)c2sc3nc(C)nc(N4CCN(c5ccccn5)CC4)c3c2C)c(OC)c1,36.5%

row,SMILES,inhibition
1,CC(C)(C)C(=O)NC1CC2CCCC(C1)N2C(=O)Nc1ccccc1F (centres undefined),-1.01%
2,Cc1ccc(C2CC(=O)NC(SCC(=O)OCc3ccccc3)=C2C#N)o1 (centres undefined),58.1% (active)
3,Cc1cccc(OC(C)C(=O)N2CCc3ccccc3C2)c1 (centres undefined),-5.47%
4,Cc1cc2[nH]ncc2cc1NC(=S)NC(=O)c1ccccc1,35%
5,COc1cc(NC(=S)NCCSc2ccc(C)cc2)cc(OC)c1,27.5%
6,CCN1CCN(c2ccc(S(=O)(=O)N3CCCCC3)cc2NC(=O)c2cccc(NC(C)=O)c2)CC1,12%
7,CSc1nc(N)c(C#N)c(-c2ccccc2Cl)c1C#N,58.4% (active)
8,Cc1ccc(S(=O)(=O)N2CCN(C(=O)Cn3c(=O)cnc4ccccc43)CC2)c(C)c1,12.2%
9,Cn1c2ccccc2c(=O)c2c(O)cccc21,5.57%
10,CC1(C)Cc2c(sc3nc(SCC(=O)NCc4ccccc4)n(-c4ccccc4)c(=O)c23)CS1,-3.67%
11,O=C1/C(=C/c2ccc(F)cc2)SC(=S)N1CCCC(=O)N1CCCCC1CCO (centres undefined),81.8% (active)
12,CCCn1nc(C(=O)Nc2ccc3nc(C)sc3c2)c2ccccc2c1=O,65.5% (active)
13,c1ccc(CSc2ncnc3c2sc2nc(N4CCOCC4)c4c(c23)CCCC4)cc1,2.45%
14,Cc1cccc(CN2CCC(CNC(=O)Nc3ccc(F)c(Cl)c3)CC2)c1,51.6% (active)
15,CCn1c(CC(=O)Nc2ccccc2C)nnc1SCC(=O)NC1=NCCS1,6.16%
16,O=C(NC1CCc2ccccc21)C12CN(Cc3ccccc3)CC1C(c1cccc([N+](=O)[O-])c1)=NO2 (centres undefined),0.069%
17,C=CS(=O)c1sc(Cl)c(N2CCOCC2)c1[N+](=O)[O-] (centres undefined),25.9%
18,Cc1nc2ccccc2c(=O)n1NC(=O)c1ccccc1,-5.89%
19,O=C(NCCN1CCOCC1)/C(=C/c1ccc(F)cc1)NC(=O)c1ccccc1,-6.74%
20,CCOC(CNC(=O)C1CCN(S(=O)(=O)c2ccc3nc4c(c(C(=O)O)c3c2)CC(C)CC4)CC1)OCC (centres undefined),14.5%
21,O=C(NNC1CC(=O)N(c2cccc(Cl)c2)C1=O)c1cccnc1 (centres undefined),14.9%
22,NS(=O)(=O)c1cccc(NC(=O)COC(=O)c2cc([N+](=O)[O-])ccc2N2CCCC2)c1,17.6%
23,COc1cc(N)c(Cl)cc1C(=O)OCC(=O)c1ccc2c(c1)NC(=O)CO2,18.8%
24,C#CCSc1nnc(-c2sc3ccccc3c2Cl)o1,-91.8%

row,SMILES,inhibition
1,O=C(CC1CCCCC1)NCc1ccc(F)cc1,-13.5%
2,CSc1ccc(NC(=O)N2CC(C)OC(C)C2)cc1 (centres undefined),15%
3,NC(=S)N/N=C/c1coc2cc(Cl)ccc2c1=O,-1.23%
4,COc1ccc(C2C(C(C)=O)=C(O)C(=O)N2CCc2c[nH]c3ccccc23)cc1 (centres undefined),-16.3%
5,COc1cc2c(cc1OC)CN(C(=O)c1cc(=O)c3ccccc3o1)CC2,49.8%
6,COc1ccc(C2C(C#N)=C(N)Oc3cc(N)ccc32)cc1OC (centres undefined),50.9% (active)
7,CC1=C/C(=N\OS(=O)(=O)c2ccccc2)C=CC1=O,89.3% (active)
8,COc1ccc(/C=N/Nc2cc(N3CCOCC3)nc(C)n2)c(OC)c1,19.1%
9,Cc1ccc(OCC(=O)Nc2ccc(NC(=O)c3cccs3)cc2)c(C)c1,13.5%
10,O=C(NCC#CCSc1nnc(-c2cccc3ccccc23)o1)c1cccs1,81.5% (active)
11,Cc1ccc(C)c(NS(=O)(=O)c2c(C)[nH]c(C)c2C(=O)N2CCCCC2)c1,-0.656%
12,CCn1cc(CCC(=O)NCc2ccc(F)cc2)c2ccccc21,-7.13%
13,CCC(C)c1ccc(NC(=S)N2CCCC2)cc1 (centres undefined),17.9%
14,COc1ccc(C(O)(C2CCCCC2)C(CN2CCCC2)c2ccccc2)cc1 (centres undefined),33.8%
15,CCC1CCCCN1CCCNC(=O)C1CCC(Cn2c(=O)[nH]c3ccccc3c2=O)CC1 (centres undefined),-28.9%
16,O=C1/C(=C\Nc2ccccc2)CCN1c1ncccn1,-11.4%
17,NC(=O)C1CCN(C(=O)c2ccc(F)c(S(=O)(=O)N3CCOCC3)c2)CC1,-40.7%
18,Cc1nn(CCOc2ccc(Br)cc2)c(C)c1[N+](=O)[O-],18.2%
19,O=C(CN1CCOCC1)Nc1cccc([N+](=O)[O-])c1,14.4%
20,CCCCCCSc1ccc([C@@H]2[C@H]3C(=O)N(CC)C(=O)[C@H]3[C@]3(C(=O)OC)CCCCN23)cc1,29.8%
21,Cc1cc(C)n2nc(C(=O)OCC(=O)N(C)CC(=O)Nc3ccc(F)cc3)nc2n1,-1.93%
22,CC(C)(C)OC(=O)C1=C(CO)CS[C@@H]2[C@H](NC(=O)Cc3ccccc3)C(=O)N12,1.66%
23,COc1cccc2cc(C(=O)N3CCN(C(=O)c4ccccc4)CC3)c(=O)oc12,13.1%
24,Cn1cc(/C=C/c2nc3ccccc3c(=O)n2-c2cccc([N+](=O)[O-])c2)c2ccccc21,72.2% (active)

row,SMILES,inhibition
1,CC[C@]1(C(=O)OC)[C@H]2C(=O)N(Cc3ccccc3)C(=O)[C@H]2[C@H]2CN=C(SCc3ccc(Cl)cc3)N21,99.6% (active)
2,CC(=O)N1CCN(C(=O)Nc2cccc(C(F)(F)F)c2)CC1,-7.17%
3,COCc1[nH]nc2c1C(C1C=CCCC1)C(C#N)=C(N)O2 (centres undefined),23.8%
4,O=C(NC(=S)Nc1ccccc1C(=O)O)c1ccc(-c2ccc(Br)cc2)o1,44.1%
5,CCOP(=O)(OCC)C(Nc1cccc(C)c1)c1ccc(F)cc1 (centres undefined),-2.51%
6,CC1CN(C(=O)CCC(=O)NCc2cccnc2)c2ccccc2O1 (centres undefined),-8.45%
7,Cc1nnnn1/C(=C\c1ccccc1)C(=O)OCC(=O)N1CC2(C)CC1CC(C)(C)C2 (centres undefined),57.8% (active)
8,CC(=O)NNc1cc(=O)c2c(=O)n(C)c(=O)n(C)c2[nH]1,-7.44%
9,CCN(CC)S(=O)(=O)c1ccc2c3c(cccc13)C(=O)S2,39.8%
10,CCCC(=O)Nc1ccc(C(=O)N/N=C/c2ccc[nH]2)cc1,70.3% (active)
11,CCOc1ccccc1NC(=O)Cc1cccs1,2.43%
12,Cc1ccc(/C=C/C(=O)OCC(=O)Nc2cccnc2Cl)cc1,7.79%
13,O=C(NC1C2CC3CC(C2)CC1C3)c1ccc(N2CCNCC2)c([N+](=O)[O-])c1 (centres undefined),34.8%
14,CC1CN(C(=S)Nc2ccccc2F)CC(C)O1 (centres undefined),28.4%
15,C=CCNC(=O)/C=C/c1ccc(C(C)C)cc1,-111%
16,COc1cc(C#Cc2ccc3cc(CCCO)oc(=O)c3c2)cc(OC)c1,38.9%
17,COc1ccc(CS(=O)/C(Cl)=C(/Cl)C(=O)Nc2ccc(OC)nc2)cc1 (centres undefined),97.2% (active)
18,Cc1nn2c(NCCN(C)C)c3c(nc2c1-c1ccccc1)CCC3,1.13%
19,COc1ccc(C(C(=O)NC2CCCCC2)N(C(=O)CCl)c2ccccc2Cl)cc1 (centres undefined),92% (active)
20,Cc1cccc(C)c1NC(=O)CSc1ccc([N+](=O)[O-])cn1,7.43%
21,O=C(CCCN1C(=O)/C(=C/c2ccccc2)SC1=S)Nc1ccc(O)cc1,94.8% (active)
22,CC(C)c1ccc(NC(=O)[C@@H](NC(=O)N2CC(=O)Nc3ccccc32)C(C)C)cc1,46.3%
